Where “and” joins values, the source holds several entries; their conditions need not be identical. Identical values can stand only once. Inconclusive results are not listed. Calls of active or inactive are those of the source. The calls were made as follows, unless noted: active = hit-call score of the fitted dose curve at least 0.9, where 1 is the maximum; inactive = score below 0.9.
Columns and labels:
[1] = CCTE_Padilla_ZF_Score.Position: CCTE's 144 Hour Post-fertilization zebrafish Assay Score for Position, Padilla Lab (AID 2284409)
Summary of the method: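 Wild-type zebrafish embryos (with chorions) exposed singly from 6–8 hpf in sealed wells of Hanks' solution at 26C, rinsed at 5 dpf. At 6 dpf, blinded assessors scored abnormal water-column position by brightfield stereomicroscopy, relative to DMSO.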

[2] = CCTE_Padilla_ZF_Score.Living: CCTE's 144 Hour Post-fertilization zebrafish Assay Score for Viability, Padilla Lab (AID 2284410);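 also: larval death at 6 dpf judged by absent heartbeat or coagulation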
Summary of the method: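 Mortality at 6 dpf, judged as absent heartbeat or coagulation by two blinded observers, after sealed static exposure beginning at 6–8 hpf at 26C. Larvae were rinsed free of chemical at 5 dpf, and activity was fitted relative to DMSO.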

[3] = CCTE_Padilla_ZF_Score.General: CCTE's 144 Hour Post-fertilization zebrafish Assay Score for General Malformation, Padilla Lab (AID 2284411)
Summary of the method: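 Malformation, death and hatching were scored at 6 dpf by two blinded observers under a stereo microscope. Embryos were dosed singly from 6-8 hpf in sealed plates of 10% Hanks' at 26C and rinsed on 5 dpf; DMSO baseline.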

[4] = CCTE_Padilla_ZF_Score.Tail: CCTE's 144 Hour Post-fertilization zebrafish Assay Score for Tail Malformation, Padilla Lab (AID 2284414)
Summary of the method: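 Tail malformations were scored at 6 dpf by two blinded assessors under a stereo microscope. Chorionated embryos had been exposed from 6-8 hpf in sealed wells of 10% Hanks' at 26 C, then rinsed free of chemical at 5 dpf.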

[5] = CCTE_Padilla_ZF_Score.Blood_pooling: CCTE's 144 Hour Post-fertilization zebrafish Assay Score for Blood Pooling, Padilla Lab (AID 2284415)
Summary of the method: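 Blood pooling was scored at 6 dpf under a stereo microscope by two blinded assessors, fitted upward against DMSO. Single embryos were dosed at 6–8 hpf in 10% Hanks', kept sealed at 26C (14:10 h cycle) and rinsed at 5 dpf.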

[6] = CCTE_Padilla_ZF_Score.Any: CCTE's 144 Hour Post-fertilization zebrafish Assay Score for Any Mortality or Malformation, Padilla Lab (AID 2284416)
Summary of the method: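 Wild-type zebrafish embryos with chorions, one per well in 10% Hanks' from 6–8 hpf, dosed in sealed plates at 26 C, 14:10 h light:dark; rinsed at 5 dpf; blinded scoring at 6 dpf for death or malformation, versus DMSO.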

[7] = test system: TTR (gene 7276); test: CCTE_GLTED_hTTR_0.125uM: CCTE's human Transthyretin (hTTR) Inhibition Assay, with 0.125uM TTR, Great Lakes Toxicology and Ecology Division (GLTED) Lab (AID 2284431);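 also: hits lower the fluorescence signal relative to DMSO baseline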
Summary of the method: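 Cell-free displacement of ANSA probe from 0.125uM TTR after 2 h incubation with chemical. Fluorescence read at 380 nm excitation/475 nm emission; loss of signal relative to DMSO indicates T4-site displacement.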

[8] = test system: SRY-box transcription factor 17 (SOX17) Protein Expression, Deisenroth Lab, SOX17 (gene 64321); test: CCTE_Deisenroth_DEVTOX-GLR_Endo_SOX17: CCTE's DevTox GLR-Endo Assay Evaluation of SRY-box transcription factor 17 (SOX17) Protein Expression, Deisenroth Lab (AID 2284413)
Summary of the method: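 Fluorescent microscopy of a SOX17 reporter in RUES2-GLR pluripotent cells scored endoderm differentiation after 48 h and two 24-h-spaced exposures. Values are percent change in SOX17+ population against 0.2% DMSO, n=4 experimental replicates.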

[9] = test system: Brachyury (BRA) Protein Expression, TBXT (gene 6862); test: CCTE_Deisenroth_DEVTOX-GLR_Endo_BRA: CCTE's DevTox GLR-Endo Assay Evaluation of Brachyury (BRA) Protein Expression, Deisenroth Lab (AID 2284417)
Summary of the method: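 RUES2-GLR human pluripotent cells, seeded 24 h, then differentiated 48 h in defined media with two chemical exposures 24 h apart (10-point series, 1 nM - 200 uM). Fixed, nuclear-stained, imaged; endpoint is percent BRA+ cells minus 0.2% DMSO control.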

[10] = CCTE_Deisenroth_DEVTOX-GLR_Endo_CellCount: Viability Assessment in CCTE's DevTox GLR-Endo Assay, Deisenroth Lab (AID 2284420)
Summary of the method: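 RUES2-GLR pluripotent cells seeded 24 h, then differentiated 48 h in defined media with two chemical exposures 24 h apart. Nuclei counted by high-content imaging; 10-point 1 nM–200 uM series; percent change versus 0.2% DMSO.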

[11] = test system: SRY-box transcription factor 17 (SOX17) Protein Expression, Deisenroth Lab, SOX17 (gene 64321); test: CCTE_Deisenroth_DEVTOX-GLR_Pluri_SOX17: CCTE's DevTox GLR-Pluri Assay Evaluation of SRY-box transcription factor 17 (SOX17) Protein Expression, Deisenroth Lab (AID 2284427; active = hit-call score of the fitted dose curve at least 0.9, where 1 is the maximum)
Summary of the method: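 RUES2-GLR pluripotent cells were induced toward endoderm over 48 h and received two compound doses 24 h apart, in a 10-point series from 1 nM to 200 uM. The percentage of SOX17+ cells among total cells was measured by high-content imaging and reported minus the 0.2% DMSO control.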

[12] = test system: SRY-box transcription factor 2 (SOX2) Protein Expression, Deisenroth Lab, SOX2 (gene 6657); test: CCTE_Deisenroth_DEVTOX-GLR_Pluri_SOX2: CCTE's DevTox GLR-Pluri Assay Evaluation of SRY-box transcription factor 2 (SOX2) Protein Expression, Deisenroth Lab (AID 2284428)
Summary of the method: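 RUES2-GLR human pluripotent cells, two exposures 24 h apart over 48 h differentiation; 10-point series 1 nM - 200 uM. High-content imaging gives SOX2+ cells divided by cell count, reported as percent change versus 0.2% DMSO.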

[13] = test system: Brachyury (BRA) Protein Expression, Deisenroth Lab, TBXT (gene 6862); test: CCTE_Deisenroth_DEVTOX-GLR_Pluri_BRA: CCTE's DevTox GLR-Pluri Assay Evaluation of Brachyury (BRA) Protein Expression, Deisenroth Lab (AID 2284429; active = hit-call score of the fitted dose curve at least 0.9, where 1 is the maximum)
Summary of the method: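 Mesoderm readout after 48 h differentiation of human RUES2-GLR cells, dosed twice (24-h intervals) at 1 nM - 200 uM. BRA+ frequency from fluorescence imaging of fixed, nuclear-stained cells, DMSO-corrected.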

[14] = CCTE_Deisenroth_DEVTOX-GLR_Pluri_CellCount: Viability Assessment in CCTE's DevTox GLR-Pluri Assay Evaluation of Total Cell Counts, Deisenroth Lab (AID 2284430)
Summary of the method: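 Cytotoxicity readout: fluorescent nuclei counts by high-content imaging, expressed as percent change relative to 0.2% DMSO. Human RUES2-GLR pluripotent line differentiated 48 h, dosed twice at 24-h intervals across 1 nM - 200 uM (10 points).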

Question: Which AC50 [1] does the source give for `O=C(O)C(F)(F)C(F)(F)C(F)(F)C(F)(F)C(F)(F)C(F)(F)C(F)(F)C(F)(F)F` here?
Answer: 88.1 µM (active)

Question: And the AC50 [2]?
Answer: 81.2 µM (active)

Question: And the AC50 [3]?
Answer: 31.2 µM (active)

Question: And the outcome [4]?
Answer: inactive

Question: And the outcome [5]?
Answer: inactive

Question: And the AC50 [6]?
Answer: 29.1 µM (active)

Question: And the AC50 [7]?
Answer: 210 nM (active)

Question: For `CC(C)(c1ccccc1)c1ccc(O)cc1`, which AC50 [7] is on record?
Answer: 888 nM (active)

Question: For `NS(=O)(=O)C(F)(F)C(F)(F)C(F)(F)C(F)(F)C(F)(F)C(F)(F)C(F)(F)C(F)(F)F`, which outcome [1] is on record?
Answer: inactive

Question: And the AC50 [2]?
Answer: 1.76 µM (active)

Question: And the AC50 [3]?
Answer: 0.453 µM (active)

Question: What about the outcome [4] of the same compound?
Answer: inactive

Question: What about the outcome [5] of the same compound?
Answer: inactive

Question: And the AC50 [6]?
Answer: 0.747 µM (active)

Question: What about the AC50 [7] of the same compound?
Answer: 683 nM (active)

Question: Which outcome [1] does the source give for `O=C(O)C(F)(F)C(F)(F)C(F)(F)C(F)(F)C(F)(F)C(F)(F)C(F)(F)C(F)(F)C(F)(F)F` here?
Answer: inactive

Question: What about the AC50 [2] of the same compound?
Answer: 17.5 µM (active)

Question: What about the AC50 [3] of the same compound?
Answer: 11.5 µM (active)

Question: And the outcome [4]?
Answer: inactive

Question: And the outcome [5]?
Answer: inactive

Question: What about the AC50 [6] of the same compound?
Answer: 10.7 µM (active)

Question: What about the AC50 [7] of the same compound?
Answer: 646 nM (active)

Question: Which AC50 [7] does the source give for `Clc1ccc(C(Cl)(Cl)Cl)cc1` here?
Answer: 1040 nM (active)

Question: For `CCCCCCCCCc1ccc(O)cc1`, which AC50 [7] is on record?
Answer: 3030 nM (active)

Question: With `Cc1cc(-c2ccc(N)c(C)c2)ccc1N` as the compound, how does the AC50 [7] read?
Answer: 92.7 nM (active) and 178 nM (active)

Question: Which AC50 [7] does the source give for `CCC(C)(c1ccc(O)cc1)c1ccc(O)cc1` here?
Answer: 9260 nM (active)

Question: With `CC1=C2C[C@H]3[C@@H](CC=C4C[C@@H](O)CC[C@@]43C)[C@@H]2CC[C@]12O[C@@H]1C[C@H](C)CN[C@H]1[C@H]2C` as the compound, how does the outcome [8] read?
Answer: inactive

Question: And the outcome [9]?
Answer: inactive

Question: What about the outcome [10] of the same compound?
Answer: inactive

Question: And the outcome [11]?
Answer: inactive

Question: What about the outcome [12] of the same compound?
Answer: inactive

Question: And the outcome [13]?
Answer: inactive

Question: What about the outcome [14] of the same compound?
Answer: inactive

Question: Which AC50 [7] does the source give for `CC(c1ccc(O)cc1)(c1ccc(O)cc1)c1ccc(O)cc1` here?
Answer: 1480 nM (active)

Question: Which AC50 [7] does the source give for `CCC(C)c1cc([N+](=O)[O-])cc([N+](=O)[O-])c1O` (stereo not given) here?
Answer: 88.3 nM (active)

From PubChem BioAssay (EPA / NIEHS)
